# Results from PubChem BioAssay (NCATS).
# Results filed as inconclusive are left out. A call without a number means that no potency is given here. The source made the active and inactive calls. Calls follow the shape of the dose curve; as a rule, active = well fitted inhibition curve with a large enough effect; inconclusive = small, poorly fitted or top-dose-only effect; inactive = flat fitted curve, though single readings scatter. Peptide text beside a SMILES is read from it.
# Columns and labels:
# Assay in all cases: qHTS profiling for inhibitors of Plasmodium falciparum proliferation (AID 504749); also: nearly all actives have a fitted effect of over 60% in size
# Details in all cases: P. falciparum in erythrocytes, SYBR Green DNA, 72 h; series mostly up to 28.7 µM
# [1] = test system: CP250
# In short: (§1)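 P. falciparum-infected erythrocytes (0.3% parasitemia, 2.5% hematocrit) incubated with compound 72 h at 37 C, 5% CO2. Parasite DNA detected by SYBR Green after lysis, overnight at room temperature; normalised to 0.29 uM artemisinin and DMSO.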
# [2] = test system: CP252
# In short: as §1
# [3] = test system: CP256
# In short: as §1
# [4] = test system: CP260
# In short: as §1
# [5] = test system: CP262
# In short: as §1
# [6] = test system: CP265
# In short: as §1
# [7] = test system: CP266
# In short: as §1
# [8] = test system: CP268
# In short: as §1
# [9] = test system: CP269
# In short: as §1
# [10] = test system: CP286
# In short: as §1
# Potency is read from the fitted curve at half-maximal effect.
Compound,Potency [1],Potency [2],Potency [3],Potency [4],Potency [5],Potency [6],Potency [7],Potency [8],Potency [9],Potency [10]
O=C(COc1ccc(Cl)cc1)OCCNC12CC3CC(CC(C3)C1)C2,inactive,inactive,inactive,inactive,inactive,inactive,inactive,inactive,inactive,inactive
Oc1cc(O)c2c(c1)OC(c1ccc(O)c(O)c1)C(O)C2 (stereo not given),inactive,inactive,inactive,inactive,inactive,inactive,inactive,inactive,inactive,inactive
CCCCCCCCCCCCCC[n+]1ccc(C)cc1,3980 nM (active),4470 nM (active),5010 nM (active),2510 nM (active),inactive,4470 nM (active),4260 nM (active),1690 nM (active),1690 nM (active),1260 nM (active)
O=C(O)CCC(=O)C(=O)O,inactive,inactive,inactive,inactive,inactive,inactive,inactive,inactive,inactive,inactive
CC(Cc1ccc(O)c(O)c1)C(C)Cc1ccc(O)c(O)c1 (stereo not given),inactive,inactive,inactive,inactive,inactive,inactive,inactive,,,
CCOC(C)=O,inactive,inactive,inactive,inactive,inactive,inactive,inactive,inactive,inactive,inactive
Cc1cc(C(=O)NNCc2ccccc2)no1,inactive,inactive,inactive,inactive,inactive,inactive,inactive,inactive,inactive,inactive
CCCC(=O)Nc1ncnc2c1ncn2C1OC2COP(=O)(O)OC2C1OC(=O)CCC (stereo not given),inactive,inactive,inactive,inactive,inactive,inactive,inactive,inactive,inactive,inactive
C[C@]12O[C@H](C[C@]1(O)CO)n1c3ccccc3c3c4c(c5c6ccccc6n2c5c31)CNC4=O,251 nM (active),316 nM (active),398 nM (active),224 nM (active),426 nM (active),447 nM (active),675 nM (active),536 nM (active),269 nM (active),224 nM (active)
O=S(=O)(O)c1ccc2c(N=Nc3ccc(S(=O)(=O)O)c4ccccc34)c(O)c(S(=O)(=O)O)cc2c1,inactive,inactive,inactive,inactive,inactive,inactive,inactive,inactive,inactive,inactive
CC(C(=O)O)c1ccc(N2Cc3ccccc3C2=O)cc1 (stereo not given),inactive,inactive,inactive,inactive,inactive,inactive,inactive,inactive,inactive,inactive
O=C1C(=O)c2ncccc2-c2cccnc21,1260 nM (active),2510 nM (active),1000 nM (active),891 nM (active),6010 nM (active),891 nM (active),849 nM (active),1510 nM (active),1200 nM (active),1000 nM (active)
Nc1c(Br)cc(Br)cc1CNC1CCC(O)CC1 (stereo not given),inactive,inactive,inactive,inactive,inactive,inactive,inactive,inactive,inactive,
C[C@]12CCC(=O)C=C1CC[C@@H]1[C@@H]2[C@@H](O)C[C@@]2(C)[C@H]1CC[C@]2(O)C(=O)COP(=O)(O)O,inactive,inactive,inactive,inactive,inactive,inactive,inactive,inactive,inactive,inactive
IC(I)I,inactive,inactive,inactive,inactive,inactive,inactive,inactive,inactive,inactive,inactive
C[C@H]1C[C@H]2[C@@H]3CCC4=CC(=O)C=C[C@]4(C)[C@@]3(F)[C@@H](O)C[C@]2(C)[C@@]1(O)C(=O)CO,inactive,inactive,inactive,inactive,inactive,inactive,inactive,inactive,inactive,inactive
Cc1c(C)c2c(c(C)c1O)CC[C@@](C)(CCC[C@H](C)CCC[C@H](C)CCCC(C)C)O2,inactive,inactive,inactive,inactive,inactive,inactive,inactive,inactive,inactive,inactive
CC[N+](C)(C)Cc1ccccc1Br,inactive,inactive,inactive,inactive,inactive,inactive,inactive,inactive,inactive,inactive
CC(C)(C)C(=O)OCOC(=O)[C@@H]1N2C(=O)[C@@H](N=CN3CCCCCC3)[C@H]2SC1(C)C,inactive,inactive,inactive,inactive,inactive,inactive,inactive,inactive,inactive,inactive
COC(C(=O)C(O)C(C)O)C1Cc2cc3cc(OC4CC(OC5CC(O)C(O)C(C)O5)C(O)C(C)O4)c(C)c(O)c3c(O)c2C(=O)C1OC1CC(OC2CC(OC3CC(C)(O)C(O)C(C)O3)C(O)C(C)O2)C(O)C(C)O1 (stereo not given),251 nM (active),251 nM (active),316 nM (active),126 nM (active),2130 nM (active),355 nM (active),2130 nM (active),1690 nM (active),1900 nM (active),126 nM (active)
Cc1c(C)c2c(c(C)c1O)CC[C@@](C)(CCC[C@@H](C)CCC[C@@H](C)CCCC(C)C)O2,inactive,inactive,inactive,inactive,inactive,inactive,inactive,inactive,inactive,inactive
CC1(C)S[C@@H]2[C@H](NC(=O)[C@@H](NC(=O)N3CCNC3=O)c3ccccc3)C(=O)N2[C@H]1C(=O)O,inactive,inactive,inactive,inactive,inactive,inactive,inactive,inactive,inactive,inactive
CCCCCCCCCCCC[n+]1ccc2ccccc2c1,1120 nM (active),708 nM (active),562 nM (active),631 nM (active),379 nM (active),1120 nM (active),1690 nM (active),1350 nM (active),757 nM (active),224 nM (active)
CC(=O)N[C@@H](CC(=O)O)C(=O)N[C@@H](CCC(=O)O)C(=O)O (Ac-Asp-Glu-OH),inactive,inactive,inactive,inactive,inactive,inactive,inactive,inactive,inactive,inactive
COC(=O)[C@H]1[C@H]2C[C@@H]3c4[nH]c5ccccc5c4CCN3C[C@H]2C[C@@H](OC(=O)c2cc(OC)c(OC)c(OC)c2)[C@@H]1OC,447 nM (active),398 nM (active),398 nM (active),282 nM (active),1200 nM (active),398 nM (active),1070 nM (active),601 nM (active),675 nM (active),282 nM (active)
CO[C@H](C(=O)[C@@H](O)[C@@H](C)O)C1Cc2cc3cc(O[C@H]4C[C@@H](O[C@H]5C[C@@H](O)[C@H](O)[C@@H](C)O5)[C@@H](O)[C@@H](C)O4)c(C)c(O)c3c(O)c2C(=O)[C@H]1O[C@H]1C[C@@H](O[C@H]2C[C@@H](O[C@H]3C[C@](C)(O)[C@H](O)[C@@H](C)O3)[C@H](O)[C@@H](C)O2)[C@H](O)[C@@H](C)O1 (stereo not given in full),199 nM (active),178 nM (active),251 nM (active),112 nM (active),1690 nM (active),282 nM (active),1690 nM (active),1350 nM (active),1350 nM (active),89.1 nM (active)
CC1(C)C(C=C(Cl)Cl)C1C(=O)OCc1cccc(Oc2ccccc2)c1 (stereo not given),inactive,inactive,inactive,inactive,inactive,inactive,inactive,inactive,inactive,
CC(=O)Oc1c(C)cc(OCC(O)CNC(C)C)c(C)c1C (stereo not given),inactive,inactive,inactive,inactive,inactive,inactive,inactive,inactive,inactive,inactive
CCN(CC)Cc1cc(Nc2ccnc3cc(Cl)ccc23)ccc1O,17.8 nM (active),100 nM (active),89.1 nM (active),20 nM (active),72.1 nM (active),20 nM (active),102 nM (active),51 nM (active),45.5 nM (active),31.6 nM (active)
